Sm TGR block = qHTS Assay for the Inhibitors of Schistosoma Mansoni Peroxiredoxins. Schistosoma mansoni thioredoxin glutathione reductase (TGR), Q962Y6. purified TGR, DTNB reduction, TNB absorbance 405 nm. Potency, µM (doses to about 114 µM), without a hit: at the top dose activity change, negative = inhibition, actives largely listed as inhibitors. 3% of 360,000 active; active = well fitted inhibition curve with a large enough effect; inconclusive = small, poorly fitted or top-dose-only effect; inactive = no such curve, though single readings can be large or run the other way; note: % is set by controls: 0 for no effect and ±100 for the full control effect; nearly all actives have a fitted effect of over 60% in size
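First, TGR (20 nM dispensed) and NADPH were mixed with compound. Second, a 15 min room-temperature incubation followed. Third, further NADPH and then DTNB were added to start the reaction. Finally, TNB absorbance was monitored kinetically.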
SARS PLP yeast = qHTS of Yeast-based Assay for SARS-CoV PLP; AID 485353, 2010; S. cerevisiae expressing SARS-CoV PLpro, growth rescue; Potency, µM (series often up to 32.9 µM), for the others: top-dose activity, positive = growth rescue, most hits filed as activators; 0.19% of 330,000 active; calls by dose curve; note: 0% is about no effect; nearly all actives have a fitted effect of over 55% in size
Numbers without * were called inactive; ? = inconclusive; . = no result given; [ ] = another dose, or the depositor's remark. Hits are enriched below; roughly 3% of the tested compounds scored in any of these assays. Potency is the fitted concentration of half-maximal effect.

SMILES | Sm TGR block | SARS PLP yeast
CCC(c1nnnn1Cc1ccco1)N(CCN1CCOCC1)Cc1cc2cc(C)ccc2[nH]c1=O (centres undefined) | 44.7µM* | 5.1%
COc1ccc2ccc(O)c(CN3CCN(S(=O)(=O)c4cccc(C(F)(F)F)c4)CC3)c2c1 | 2.51µM* | -1.3%
CCOc1ccc(N2C(=O)CC(N3CCN(c4ccc([N+](=O)[O-])cc4)CC3)C2=O)cc1 (centres undefined) | 10µM* | -11.3%
Cc1nnc(Sc2nc3ccccc3o2)c2ccccc12 | 31.6µM* | -11.3%
CCOc1ccc(CNC(=O)c2cnc3sc(N(CC)CC)nn3c2=O)cc1OC | 4.1% | .
Cc1cccc(C(=O)Nc2cccc(OCc3cc(=O)n4cccc(C)c4n3)c2)c1 | -3.6% | .
CC(=O)[C@@H]1[C@@H]2C(=O)N(c3ccc(F)c(Cl)c3)C(=O)[C@@H]2C2c3ccccc3C=CN21 (some centres undefined) | 35.5µM* | 13.7%
CCOC(=O)c1ccc(Nc2c(-c3ccc(OC)cc3)nc3nc[nH]n23)cc1 | 8.4% | .
CC1CCc2c(sc3nnn(CC(=O)Nc4c(C(C)C)cccc4C(C)C)c(=O)c23)C1 (centres undefined) | -1.5% | .
Cc1ccc(S(=O)(=O)NNC(=O)c2ccc(O)cc2)cc1 | 13.2% | -3.5%
CN1C(=O)CC(c2ccco2)Sc2ccccc21 (centres undefined) | 39.8µM* | 4.7%
COc1ccc(OC)c(C(c2nnnn2Cc2ccco2)N2CCN(C)CC2)c1 (centres undefined) | 0.0% | 0.3%
N#Cc1c(NC(=O)/C=C/c2ccco2)sc2c1CCCC2 | 20µM* | -2.1%
COc1ccc(CNc2cccc3[nH]c(C(F)(F)F)nc23)cc1 | 31.6µM* | -2.4%
Cc1ccc(N2C(=O)[C@@H]3[C@H](C2=O)C2c4ccccc4C=NN2[C@@H]3C(=O)c2ccc(Cl)cc2)cc1 (some centres undefined) | -17.6% | 5.8%
CCOc1ccc2[nH]c(=O)c(CN(Cc3ccco3)C(CC)c3nnnn3Cc3ccccc3)cc2c1 (centres undefined) | 15.8µM* | 2.3%
Cn1c(O)c(C(=Nc2ccccc2)SCc2ccc(Cl)cc2)c(=O)n(C)c1=O | 20µM* | -1.0%
Cc1cccc(-c2nc(CS(=O)CC(=O)NCCCSC3CCCCC3)c(C)o2)c1 (centres undefined) | ? | -4.9%
CCCN(C(=O)CCc1nc(-c2ccc(OC)cc2)no1)c1ccccc1F | 4.1% | .
CCOC(=O)C1=C(O)/C(=C\c2ccc(O)c(OCC)c2)N=C1C | 39.8µM* | -1.2%
O=C(NC(=S)Nc1ccccc1Br)C1CCCCC1 | . | 20.8%
Cc1ccc(Cl)cc1NC(=O)C1COc2ccccc2O1 (centres undefined) | 9.8% | -3.0%
COc1ccc(C(=O)Nc2ccc(S(=O)(=O)NCc3ccco3)cc2)cc1OC | 0.0% | -2.5%
N#CCCN1CCN(C(=S)c2ccc(-c3ccc(Cl)cc3)o2)CC1 | -19.1% | -2.7%
CCc1ccc2[nH]c(=O)c(CN(Cc3ccccc3OC)Cc3nnnn3Cc3ccco3)cc2c1 | ? | 0.2%
SMILES | Sm TGR block | SARS PLP yeast
COc1ccc(C)c2sc(NC(=O)CCS(=O)(=O)c3ccccc3)nc12 | 5.01µM* | 0.1%
O=C(CCn1cnc2ccccc2c1=O)NCc1ccccc1 | -1.5% | .
CC(C)c1cc(CN2CCN(CCC#N)CC2)cc(C(C)C)c1O | 22.4µM* | 2.5%
CCOCCCNC(=O)C(NC(=O)C1CCC(C)CC1)C(C)C (centres undefined) | -0.2% | .
CCn1nc(C)c2c(-c3ccccc3)cc(=O)n(C(C)C(=O)Nc3ccc(OC)c(OC)c3)c21 (centres undefined) | 1.8% | .
COc1ccc(-c2cn3nc(N4CCCC(C(=O)Nc5cc(C)ccc5C)C4)sc3n2)cc1 (centres undefined) | 0.7% | .
N#CC(C#N)=C1c2cc(S(=O)(=O)NCCO)ccc2-c2ccc(S(=O)(=O)NCCO)cc21 | 4.47µM* | 2.5%
O=S(=O)(c1cccs1)N1CN(Cc2ccco2)c2nc3ccccc3nc21 | ? | -0.4%
Cc1ccccc1C(=O)Nc1nc(-c2ccc(Br)cc2)ns1 | 8.4% | .
O=C(Nc1ccc2oc(-c3cccnc3)nc2c1)c1cccc(Br)c1 | -9.1% | .
CC(=O)Nc1c2c(nn1-c1ccc(C)cc1C)CSC2 | -30.0% | 2.6%
COc1cccc(CNC(=O)C(=O)NCC(c2ccco2)S(=O)(=O)c2cccs2)c1 (centres undefined) | 3.98µM* | .
Cc1cc(C)nc(NS(=O)(=O)c2ccc(NS(=O)(=O)c3ccccc3)cc2)n1 | 4.4% | 9.3%
COC(=O)C(CC(=O)c1ccc(C)cc1)n1cccn1 (centres undefined) | ? | 0.3%
C#CC(=O)N(c1cccc(OC)c1)C(C(=O)NC1CCCC1)c1cccs1 (centres undefined) | 7.94µM* | -26.8%
O=C(CNC(=O)c1ccccc1)OCc1cc(=O)n2ccsc2n1 | 7.0% | .
O=C(NCC1CCCN(Cc2cccc(C(F)(F)F)c2)C1)c1ccc(F)cc1 (centres undefined) | 3.9%[57.1 µM] | 0.6%
COc1ccc(N2C(=O)CC(N3CCN(c4ccccc4OC)CC3)C2=O)cc1 (centres undefined) | ? | -7.6%
O=C(Nc1ccc(Oc2ccccc2)nc1)C1CCCCN1Cc1ccc(O)cc1 (centres undefined) | 31.6µM* | 0.2%
CCOc1ccc(CCNC(=O)CCCc2nnc3n(CC(C)C)c(=O)c4sccc4n23)cc1 | -1.5% | .
CC(=O)c1c(C)[nH]c(C(=O)CSc2nc3ccccc3n2C)c1C | -24.6% | 5.1%
Cc1cc(C)c(/C=C/c2onc(C)c2S(=O)(=O)N2CCC(C(=O)NCc3ccco3)CC2)c(C)c1 | -1.7% | .
Cc1ccc2nsnc2c1S(=O)(=O)N(Cc1ccco1)Cc1cc2cccc(C)c2[nH]c1=O | ? | 5.1%
O=C1CN(C(=O)COC(=O)/C=C/c2ccco2)c2ccccc2N1 | ? | 0.7%
CC(=O)N1CCc2c(sc3c2c(=O)n(CCc2ccccc2)c(=O)n3CC(=O)Nc2ccc(C)c(F)c2)C1 | 6.9% | .
SMILES | Sm TGR block | SARS PLP yeast
CCN1CCN(c2csc3ccc(C)cc3c2=O)CC1 | -0.3% | .
COc1ccc(/C=N/NC(=O)c2ccco2)cc1Cn1nc(C)cc1C | 50.1µM* | 5.3%
Oc1ccc(Cl)cc1C1=Nc2ccccc2N=C(c2cccc(Br)c2)C1 | -1.6% | .
COc1ccc(CNC(=O)CC(c2ccc(OC)cc2)N2Cc3ccccc3C2=O)cc1 (centres undefined) | 12.7% | .
CC(=O)Nc1ccc(S(=O)(=O)/N=C2/NC(=O)/C(=C\c3ccco3)S2)cc1 | 14.1µM* | 11.7%
Cc1ccc(N=Cc2nc(-c3ccco3)oc2O)cc1 | -14.3% | -2.9%
Cn1c(O)c(C(=N)COc2ccccc2)c(=O)n(C)c1=O | -16.5% | 3.7%
O=C(Oc1oc(-c2ccco2)nc1C=Nc1ccccc1)c1ccoc1 | 1.41µM* | 2.5%
Cc1ccc(Cl)cc1NC(=O)Cn1c(=O)n(CCC(=O)N2CCc3ccccc3C2)c(=O)c2ccccc21 | 7.0% | .
CC(C)(C)C(=O)[C@@H]1[C@@H]2C(=O)N(Cc3ccccc3)C(=O)[C@@H]2[C@H]2c3ccccc3C=CN12 | ? | 0.2%
Cc1ccc(O)c(CNc2ccccn2)c1 | 1.9% | 11.1%
COc1ccc2oc(=O)c(C(=O)NCCc3c(C)[nH]c4ccc(Br)cc34)cc2c1 | 5.4% | .
COc1cc(CN2CCCCC2C(=O)Nc2ccc(Oc3ccccc3)nc2)ccc1O (centres undefined) | 1.78µM* | -0.5%
O=c1c2ccccc2nc2n1CCS2 | 2.9% | 5.4%
Cc1oc(-c2ccccc2F)nc1CS(=O)CC(=O)NC1CCCCC1 (centres undefined) | 31.6µM* | -1.8%
C=C(C)CSc1nc(N)c(C#N)c(-c2ccc(C)cc2)c1C#N | 35.5µM* | .
CCOc1ccc(N2CC(NC(=O)c3cc4ccccc4o3)CC2=O)cc1 (centres undefined) | 4.9% | .
CCc1cc2ccc(OC)cc2nc1SCC(=O)NNC(=O)c1ccco1 | 8.91µM* | 0.1%
COc1ccc(Br)cc1CNC(=O)c1cnc2sc(N3CCC(C)CC3)nn2c1=O | 17.2% | .
Cc1ccc2nc(-c3ccc(Cl)c(NC(=O)c4cccc([N+](=O)[O-])c4C)c3)oc2c1 | -4.5% | .
